Here are results for 102 compounds from PubChem BioAssay AID1259343 (VanderVen Lab, College of Veterinary Medicine, Cornell …, 2017).

The whole screen tested about 6,200 compounds, of which about 2,900 (47%) were called active. Rule as the data show it: active = inhibition above about 50%; inactive = the rest. The set was probably picked from earlier hits. This is one part of the list.

A short description of this assay: Mycobacterium tuberculosis growth inhibition, primary screen (AID 1259343). Particulars: inhibition: at 10 µM, stronger effect = higher value; outcome: 10 uM.
The inhibition is the drop in the measured response relative to a control, in per cent. For the compound `c1ccc2c(c1)CN1CCCC1=N2`, the inhibition is 101% (active). `Cc1cc(=O)[nH]c(-n2nc(-c3cccs3)cc2NC(=O)C2CCCCC2)n1`: the inhibition is 100% (active).

Regarding `COC(=O)c1ccc(Nc2ccc(OCC3CCCO3)cc2)nn1` (configuration not stated), the inhibition is 93.6% (active). For the compound `Cc1ccc(NC2OC(CO)C(O)C(O)C2O)cc1Br` (configuration not stated), the inhibition is 84.8% (active). Regarding `Cc1sc2nc(-c3cccnc3)nc(NC(C)C(C)C)c2c1C` (configuration not stated), the inhibition was -13.7% (inactive).

With `O=C(O)c1cn(Cc2ccc(F)cc2)nc1OCc1ccc(F)cc1`, the inhibition was 47.5% (inactive). `CC(c1nc(-c2cccs2)no1)N1CCC(c2ccccc2)CC1` (configuration not stated): the inhibition is -41.5% (inactive). In the case of `COc1ccc(Nc2c([N+](=O)[O-])ccc3c2=NC2(CCCCC2)N=3)cc1`, the inhibition was 47.2% (inactive). `O=C(NS(=O)(=O)c1ccccc1)c1cccc(Cl)c1`: the inhibition was 88.3% (active). With `CCC(=O)Nc1sc2c(c1-c1nc3ccccc3s1)CCN(CC)C2`, the inhibition is 60.8% (active). As for `O=S(=O)(Nc1ccc(F)c(F)c1)c1ccc(Cl)c(Cl)c1`, the figure is 17.1% (inactive); as for `COc1ccc(C(=O)N2CCOC(CCc3ccccc3)C2)cc1F` (configuration not stated), 57.4% (active); as for `Cc1ccc(C)c2c(C)c(C(=O)NCC3(C)CCCO3)oc12` (configuration not stated), 38.4% (inactive).

On to `Cc1ccc(Oc2ncccc2CNc2ncccn2)c(F)c1F`, for which the inhibition was 23.9% (inactive). As for `N#Cc1ccc(COc2ccc(Br)cc2Br)cc1`, the inhibition was 1.7% (inactive). As for `C=CCN=c1scc(-c2ccccc2)n1N=Cc1ccccn1`, the figure is 20.3% (inactive); as for `O=c1cc(CSc2cccc[n+]2[O-])c2c(ccc3ccccc32)o1`, 102% (active). In the case of `Cc1cccc(NC(=O)c2n[nH]c([N+](=O)[O-])c2Br)c1C`, the inhibition is 86.8% (active). Consider `ON=Cc1cccc(OCc2ccccc2)c1`, for which the inhibition was -7.21% (inactive). Regarding `Clc1ccc(CSc2nnc(-c3ccco3)o2)c(Cl)c1`, the inhibition was -6.93% (inactive). For `CCCc1ncc(CN2CCC(C(=O)Nc3cccc(-c4cccc(F)c4)c3)CC2)cn1`, the inhibition entry was “inactive”. Turning to `Cc1cc(NC(=O)c2ccc(-c3ccccc3)cc2)n(-c2nc(C)c(C)c(=O)[nH]2)n1`, the inhibition is 100% (active).

Take `Fc1ccc2c(c1)C(=NNc1nc3ccccc3s1)CCS2`: the inhibition is -16.9% (inactive). Consider `Clc1ccc(CCCc2nc3ccc(Cl)cc3[nH]2)c(Cl)c1`, for which the inhibition was 99.6% (active).

With `Cc1cc(NC(=O)C(C)(C)CCl)n(-c2nc(C)c(C)c(=O)[nH]2)n1`, the inhibition was 101% (active). `Cc1cc(=O)[nH]c(-n2nc(-c3cccs3)cc2NC(=O)c2ccccc2C)n1`: the inhibition is 98.2% (active). As to `CC(C)CCNC(=O)c1csc(-c2ccccc2)n1`, the inhibition is -48.7% (inactive). Next, `O=C(CSc1nncs1)Nc1ccc2oc3ccccc3c2c1`: 92.2% (active); `CCN(CC)c1n[nH]c(-c2cccc(Cl)c2)n1`: -6.42% (inactive).

Regarding `COc1ccc(NC(=O)c2sc(=O)n(CCOc3ccc(F)cc3)c2C)cc1OC`, the inhibition is 27.4% (inactive). Consider `CC(C)(C)c1ccc(OCc2ccc(-c3nnco3)cc2)cc1`, for which the inhibition was 49.7% (inactive). As for `O=C(Nc1ccccc1)c1cccn(OCc2ccccc2F)c1=O`, the figure is 32.1% (inactive); as for `CC(C)C1CC(=NNC(N)=S)C=C2CCCCC21` (configuration not stated), 102% (active).

`Brc1ccc(NCc2cccs2)cc1`: the inhibition was 6.27% (inactive). Take `CC(C)(C)c1cc(=O)n2[nH]cc(-c3ccc(Cl)cc3)c2n1`: the inhibition was 32.1% (inactive).

As to `CC(=O)O[C@H]1C[C@@H](OC(C)=O)C(C)(C)C2C[C@@H](OC(C)=O)[C@]3(C)C(CC[C@@]4(C)[C@H](c5ccoc5)C(=O)[C@H]5O[C@]543)[C@]21C` (some centres not stated), the inhibition is 36.2% (inactive). As for `CCCc1cc(=O)[nH]c(-n2nc(C)cc2NC(=O)/C=C/c2ccc(OC)c(OC)c2)n1`, the figure is 102% (active). With `CCCCNC(=O)c1ccc(C)c(OCC)c1`, the inhibition is -17.8% (inactive). For the compound `N#Cc1ccc(NC(=O)Nc2ccccc2Br)c2n[nH]nc12`, the inhibition was 64.4% (active). On to `Cc1ccc2ncn(Cc3nc(-c4ccc(C)c(F)c4)no3)c(=O)c2c1`, for which the inhibition is -6.02% (inactive).

With `O=C(Nc1ccc(C(F)(F)F)[nH]c1=O)c1ccccc1`, the inhibition is -22.3% (inactive). As for `Cc1c(Cl)ccc2sc(N3CCNCC3)nc12`, the inhibition was 90.2% (active). Regarding `Fc1ccccc1Cn1nnc(-c2ccc(Br)cc2)n1`, the inhibition is 94.7% (active). `CC(=O)c1ccc(OCC(=O)NC(C)c2ccc(CC(C)C)cc2)cc1` (configuration not stated): the inhibition is 46.8% (inactive). As for `COc1ccc2c(c1)CCCN2Cc1ccc(C(N)=O)cc1`, the figure is 20.6% (inactive); as for `CCCCCOc1ccc(Nc2cc(-c3cccc(N)c3)ncn2)cc1`, 5.27% (inactive).

In the case of `CN(Cc1ccc(F)cc1F)C(=O)NCc1cccc(C(F)(F)F)c1`, the inhibition was 91% (active).

In the case of `CCc1cc(=O)[nH]c(-n2nc(C)cc2NC(=O)C(c2ccccc2)c2ccccc2)n1`, the inhibition was 100% (active). Next, `CCOc1cccc(OCCOc2cccc(Br)c2)c1`: 36.5% (inactive). For `C[CH2][Hg][S]c1ccccc1C(=O)O`, the inhibition is 102% (active). For the compound `CCOC(=O)C(C)Oc1ccc2c(=O)c(Oc3ccc(OCC)cc3)coc2c1` (configuration not stated), the inhibition is 22.8% (inactive).

As to `Cc1cccc(CN(CCN2CCOCC2)Cc2ccc(C(O)(c3cccc(F)c3)c3cccc(F)c3)o2)c1`, the inhibition is 17.9% (inactive). As for `O=C(c1c(F)cccc1Cl)N1CCC(c2nc(-c3ccc(F)c(F)c3)no2)CC1`, the figure is 88.5% (active); as for `CC(C)CSc1nnc(SCC(=O)Nc2ccc(C#N)cc2)s1`, -25.3% (inactive).

Take `Cc1nc(C)c(CN2CCCC(C(=O)Nc3ccc(-c4cccc(F)c4)cc3)C2)nc1C` (configuration not stated): the inhibition is 90.5% (active). In the case of `COc1ccc(COc2ccccc2NC(C)=O)cc1Br`, the inhibition was 36.3% (inactive). For the compound `O=C(NCC1CC1)c1cc(-c2ccc(Br)cc2)n[nH]1`, the inhibition was 2.7% (inactive). `N#Cc1nc(C2CC2)oc1N1CCN(C(=O)Nc2ccccc2)CC1`: the inhibition is 21.4% (inactive). For the compound `CC(NC(=O)c1cccs1)C12CC3CC(CC(C3)C1)C2` (configuration not stated), the inhibition was 67.3% (active).

Consider `Cc1cc(NC(=O)c2cccc(C(F)(F)F)c2)n(-c2nc(C)c(C)c(=O)[nH]2)n1`, for which the inhibition is 33.9% (inactive). On to `CCOC(=O)c1ccc(NC(=O)N2CCN(C(=O)c3cc4ccoc4n3Cc3cccc(OC)c3)CC2C)cc1` (configuration not stated), for which the inhibition is 85.9% (active). `O=[N+]([O-])c1cc(S(=O)(=O)Nc2cc(Cl)ccc2-n2cncn2)ccc1Cl`: the inhibition was 67.4% (active). Next, `O=C(Nc1ccc(-c2cccc(F)c2)cc1)C1CCCN(C(=O)C2CCOCC2)C1` (configuration not stated): 76.7% (active); `Cc1ccc(C2=NN(C(=O)CN3CCc4ccccc4C3)C(c3ccccc3C)C2)c(C)c1` (configuration not stated): 40.4% (inactive); `O=C1C=C(Nc2ccc3ccccc3c2)CCC1`: 89.7% (active).

Regarding `Cc1ccc(-c2cnc(C(O)c3ccc(Cl)c(F)c3)[nH]2)cc1` (configuration not stated), the inhibition was 42.2% (inactive). On to `Cc1cccc(CN2CCN(Cc3ccc(Cl)c(F)c3)CC2=O)c1`, for which the inhibition was 6.7% (inactive). Regarding `C=CCN=c1scc(-c2ccc(OC(F)F)cc2)n1N=Cc1ccc[nH]1`, the inhibition is 46.4% (inactive). With `O=C(CN(Cc1ccccc1)C(=O)c1ccc(Cl)c(Cl)c1)Nc1cc(-c2ccccc2)nn1-c1ccc(F)cc1`, the inhibition was -13.3% (inactive).

With `Brc1ccccc1C=Nc1ccc2c(c1)OCO2`, the inhibition is 94.3% (active). Next, `c1ncc(-c2ccc(NCC3CCOCC3)cc2)o1`: 35.5% (inactive); `CCCSc1nnc2c(n1)OC=Nc1ccc(Br)cc1-2`: 87.8% (active); `CCc1ccc(Nc2ncnc3c2nnn3C)cc1`: 69.2% (active). For the compound `O=C(NC1CCCC1)c1ccc(Br)o1`, the inhibition is -20.8% (inactive). As to `NC(CCc1ccccc1)c1csc(Nc2nccc(C(F)(F)F)n2)n1` (configuration not stated), the inhibition was 50.5% (active). As for `O=C(CCl)N1CCN(c2ncc(C(F)(F)F)cc2Cl)CC1`, the inhibition was 67.7% (active). As to `O=C(CCC1CCCCC1)Nc1ccc(-n2cccn2)cc1`, the inhibition is 37.5% (inactive). Next, `Cc1ccc(Sc2ccc(C(=O)NC3CC3)cn2)cc1`: 11.2% (inactive). In the case of `Cc1ccc(S(=O)(=O)Nc2cc(C(C)C)no2)s1`, the inhibition was 43.6% (inactive). As to `O=C(NCCCc1ccccc1)c1cc(=O)c(OCc2ccc(F)cc2)co1`, the inhibition was 99.9% (active). With `O=C(c1ccc(Oc2ccc(Cl)cc2)c(F)c1)N1CCC(O)CC1`, the inhibition was 5.66% (inactive). As for `N#CC1=C(NC(=O)c2ccc(COc3ccc(Cl)cc3)cc2)CCC1`, the figure is 82.1% (active).

With `CCCC(CCC)=NNc1ncnc2sc(C)c(C)c12`, the inhibition was 96.3% (active). Turning to `Cc1nc(C)c(-c2csc(Nc3cccnc3)n2)s1`, the inhibition was 35.7% (inactive). Next, `Cc1ccc(-n2[nH]c(C)c(N=Nc3cccc(-c4cccc(C(=O)O)c4)c3O)c2=O)cc1C`: 83.7% (active). As for `O=C1c2ccccc2S(=O)(=O)N1c1cccc(Cl)c1`, the inhibition result is “inactive”. On to `O=C(Nc1ccc(Oc2ccccc2F)cc1)C1CCN(C(=O)C#Cc2ccccc2)CC1`, for which the inhibition is 89.6% (active). Next, `COC(=O)c1ccc(NC(=O)Cc2cc(-c3cc4ccccc4o3)on2)cc1`: 84% (active); `CC1(CCc2ccccc2)CCN(c2cn[nH]c(=O)c2Cl)C1` (configuration not stated): 71.2% (active). Consider `COc1ccc2c(=O)c3c(=O)n(-c4ccccc4)c(C4CCCCC4)nc3oc2c1`, for which the inhibition is -17.1% (inactive). `O=C(Cc1cc(-c2cc3ccccc3o2)on1)Nc1ccon1`: the inhibition was 18.9% (inactive).

With `C=CCSc1nnc(COc2ccccc2)o1`, the inhibition was 95.2% (active).

For `Cn1c(=O)c([N+](=O)[O-])c(N2CCN(Cc3ccc(Cl)cc3Cl)CC2)c2ccccc21`, the inhibition was 40.7% (inactive). For `COCCN=c1scc(-c2ccc(OC(F)F)cc2)n1N=Cc1ccc(OC)cc1`, the inhibition was 63.2% (active). For `Cc1ccccc1OCC1CCCN(Cc2nc(Cc3ccccc3F)no2)C1` (configuration not stated), the inhibition is 47% (inactive). As for `CCCc1sc(C(=O)Nc2nccs2)cc1CC`, the figure is 80.5% (active); as for `COCC(Nc1ncc(Br)cn1)c1ccc(C)o1` (configuration not stated), 38.8% (inactive). Regarding `CN=c1scc(-c2ccc(F)cc2)n1N=Cc1ccccc1Br`, the inhibition is -41.8% (inactive).

For `CCc1nc2cc(NC(=O)CC3CCCCC3)ccc2o1`, the inhibition was 89.5% (active). Consider `COc1ccc(N2COc3cc4c(cc3C2)OCO4)cc1`, for which the inhibition was 87.2% (active). For the compound `CCCn1nc(C(=O)NC(C)c2nnc3n2CCC3)ccc1=O` (configuration not stated), the inhibition was 3.57% (inactive). In the case of `O=C(NCc1ccccc1)c1c(O)nc2sccn2c1=O`, the inhibition was 63.3% (active).
